33 compounds from PubChem BioAssay (Tox21) can be followed below.

Values joined by “and” are separate entries in the source; they are usually repeats but may differ in a detail not shown here. Equal entries are not always repeated. Records with an inconclusive call do not appear. Active and inactive are the calls of the source. Unless noted, calls follow the shape of the dose curve; as a rule, active = well fitted curve in the direction sought with a large enough effect in the repeat runs; inconclusive = weak or mixed curves; inactive = no such curve, though single readings can be large; an effect the other way counts as inactive or inconclusive.

In experiment [1] the target is Estrogen receptor beta (Homo sapiens) (UniProt Q92731). Kind of experiment: qHTS assay to identify small molecule agonists of the estrogen receptor beta (ER-beta) signaling pathway (AID 1259377; active = well fitted activation curve with a large enough effect in the signal ratio in the repeat runs, not every such curve was filed as active; the % refers to the signal ratio). Summed up:
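Ratiometric beta-lactamase FRET read-out came after 2 h substrate loading at room temperature. It followed 16 h compound treatment at 37C of GripTite HEK293T cells carrying a UAS-bla reporter, plated in 2% charcoal-stripped FBS medium.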
A general note: Quantitative high-throughput screening tests each substance at several concentrations.

Experiment [2] can be described thus: qHTS assay to identify small molecule agonists of the androgen receptor (AR) signaling pathway in the presence of an antagonist - cell viability counter screen (AID 1259379). Also: nearly all actives have a fitted effect of over 25% in size. Also: potency is read from the fitted curve at half-maximal effect. Summed up: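 Viability counter screen: CellTiter-Fluor fluorescence, measured in the same wells as the luciferase read-out. MDA-kb2 cells, 3,000/well, with nilutamide at 3.0uM final and compounds at 15 concentrations, 16 hr at 37C, 0% CO2.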

The nature of experiment [3]: qHTS assay to identify small molecule agonists of the estrogen receptor beta (ER-beta) signaling pathway - cell viability counter screen (AID 1259380). Also: nearly all actives have a fitted effect of over 30% in size. Also: potency is read from the fitted curve at half-maximal effect. Summed up: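 Luminescence read-out (CellTiter-Glo, 30 min, room temp) taken in the same wells as the beta-lactamase reporter assay; ER-beta-UAS-bla HEK293T cells exposed to DMSO-dissolved compounds for 16 hr at 37C in 2% charcoal-stripped FBS medium.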

Experiment [4] in a line: qHTS assay to identify small molecule antagonists of the estrogen receptor beta (ER-beta) signaling pathway - cell viability counter screen (AID 1259382). Also: series mostly up to about 92 µM; nearly all actives have a fitted effect of over 55% in size. Summed up:
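Luminescent ATP read-out (CellTiter-Glo, 30 min, RT) taken in the same wells as the bla reporter assay. HEK293T ER-beta-UAS-bla cells in 2% charcoal-stripped FBS were exposed to compounds with 1nM E2 for 16 hr at 37C.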

Experiment [5] has as its target Estrogen receptor (Homo sapiens) (UniProt P03372). The experiment can be described thus: qHTS assay to identify small molecule agonists of the estrogen receptor alpha (ER-alpha) signaling pathway in the presence of an antagonist (AID 1259383; calls by dose curve; also: nearly all actives have a fitted effect of over 15% in size; also: potency is read from the fitted curve at half-maximal effect; as to activation: top concentration of the series differs between compounds). In short, it runs like this:
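Luciferase luminescence (ONE-Glo, 30min at room temperature) measured in VM7Luc4E2 cells after 22hr compound exposure at 15 concentrations, with 10.0nM ICI-182,780 final present; cells express endogenous ER-alpha and carry four EREs upstream of luciferase.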

Experiment [6] is described as follows: qHTS assay to identify small molecule agonists or antagonists of the thyroid stimulating hormone receptor (TSHR) signaling pathway - wild type cell line counter screen (AID 1259384; calls by dose curve). In short, it runs like this: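 Wild-type HEK293 cells were plated 18 h at 37 C/5% CO2, pin-dosed with compound plus Ro20-1724 medium, held 30 min at room temperature, then given cAMP-d2 and anti-cAMP-cryptate; fluorescence was read after 1 h. Fifteen concentrations, triplicate.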

Experiment [7] has as its target Thyrotropin receptor (Homo sapiens) (UniProt P16473). The experiment can be described thus: qHTS assay to identify small molecule antagonists of the thyroid stimulating hormone receptor (TSHR) signaling pathway (AID 1259385; calls by dose curve; also: nearly all actives have a fitted effect of over 20% in size). In short, it runs like this: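 TSHR-HEK293 cells were plated and held 18 h at 37C/5% CO2, then given compound plus Ro20-1724 and stimulated with TSH at 1.5 ng/mL final. After 30 min at room temperature, cAMP was detected with cAMP-d2/anti-cAMP-cryptate (1 h) by fluorescence.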

Experiment [8] is described as follows: qHTS assay to identify small molecule agonists of the estrogen receptor alpha (ER-alpha) signaling pathway in the presence of an antagonist - cell viability counter screen (AID 1259386). Also: nearly all actives have a fitted effect of over 30% in size. Also: potency is read from the fitted curve at half-maximal effect. Summed up: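 Read-out: CellTiter-Fluor fluorescence after 1hr reagent incubation, measured in the same wells as the luciferase readout. VM7Luc4E2 cells were exposed to 15 compound concentrations with 10.0nM ICI-182,780 for 22hr at 37C.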

Experiment [9] deals with Estrogen receptor beta (Homo sapiens) (UniProt Q92731). Kind of experiment: qHTS assay to identify small molecule antagonists of the estrogen receptor beta (ER-beta) signaling pathway (AID 1259378; active = well fitted inhibition curve with a large enough effect in the signal ratio in the repeat runs, not every such curve was filed as active; the % refers to the signal ratio; also: potency is read from the fitted curve at half-maximal effect). In short, it runs like this:
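ER-beta-UAS-bla HEK293T (GripTite) cells in 2% charcoal-stripped FBS medium were preincubated 6 hr at 37C, dosed with compound, then stimulated with 1 nM E2 (final) for 16 hr; beta-lactamase reporter read by B/G FRET fluorescence after 2 hr substrate loading.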

The target in experiment [10] is Androgen receptor (Homo sapiens) (UniProt P10275). Kind of experiment: qHTS assay to identify small molecule agonists of the androgen receptor (AR) signaling pathway in the presence of an antagonist (AID 1259381; calls by dose curve; also: nearly all actives have a fitted effect of over 15% in size). Summed up: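 Luciferase read-out (ONE-Glo, 30min room temperature) in MDA-kb2 MMTV-reporter cells; agonist mode run in presence of AR antagonist nilutamide, 3.0uM final. Compounds tested as 15-point series, 16hr exposure at 37C, 0% CO2.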
Androgen receptor (Homo sapiens), sequence (P10275 whole entry, looked up): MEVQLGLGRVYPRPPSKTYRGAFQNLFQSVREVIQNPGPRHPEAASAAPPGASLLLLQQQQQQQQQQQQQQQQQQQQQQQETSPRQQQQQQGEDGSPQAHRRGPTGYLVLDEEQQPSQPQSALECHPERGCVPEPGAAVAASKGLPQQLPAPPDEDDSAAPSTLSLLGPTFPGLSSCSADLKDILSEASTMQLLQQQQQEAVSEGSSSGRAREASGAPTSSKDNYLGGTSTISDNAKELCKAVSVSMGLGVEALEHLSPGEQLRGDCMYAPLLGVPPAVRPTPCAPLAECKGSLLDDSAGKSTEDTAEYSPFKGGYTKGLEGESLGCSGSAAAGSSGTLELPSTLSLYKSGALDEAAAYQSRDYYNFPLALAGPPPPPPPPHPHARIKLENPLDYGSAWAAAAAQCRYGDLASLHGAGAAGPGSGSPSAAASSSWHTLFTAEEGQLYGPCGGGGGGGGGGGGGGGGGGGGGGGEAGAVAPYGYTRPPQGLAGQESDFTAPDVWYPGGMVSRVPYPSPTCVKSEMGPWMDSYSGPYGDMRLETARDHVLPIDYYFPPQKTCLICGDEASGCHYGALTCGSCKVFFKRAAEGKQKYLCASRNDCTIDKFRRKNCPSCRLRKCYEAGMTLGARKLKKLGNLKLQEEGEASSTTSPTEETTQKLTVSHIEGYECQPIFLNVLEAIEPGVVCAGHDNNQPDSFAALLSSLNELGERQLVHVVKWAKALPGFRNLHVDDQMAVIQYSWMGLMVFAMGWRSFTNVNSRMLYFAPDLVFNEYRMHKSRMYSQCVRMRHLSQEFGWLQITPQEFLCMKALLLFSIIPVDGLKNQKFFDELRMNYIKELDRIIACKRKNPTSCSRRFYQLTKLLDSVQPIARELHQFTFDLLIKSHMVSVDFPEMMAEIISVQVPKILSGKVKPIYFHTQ

Estrogen receptor (Homo sapiens), sequence (P03372 whole entry, looked up): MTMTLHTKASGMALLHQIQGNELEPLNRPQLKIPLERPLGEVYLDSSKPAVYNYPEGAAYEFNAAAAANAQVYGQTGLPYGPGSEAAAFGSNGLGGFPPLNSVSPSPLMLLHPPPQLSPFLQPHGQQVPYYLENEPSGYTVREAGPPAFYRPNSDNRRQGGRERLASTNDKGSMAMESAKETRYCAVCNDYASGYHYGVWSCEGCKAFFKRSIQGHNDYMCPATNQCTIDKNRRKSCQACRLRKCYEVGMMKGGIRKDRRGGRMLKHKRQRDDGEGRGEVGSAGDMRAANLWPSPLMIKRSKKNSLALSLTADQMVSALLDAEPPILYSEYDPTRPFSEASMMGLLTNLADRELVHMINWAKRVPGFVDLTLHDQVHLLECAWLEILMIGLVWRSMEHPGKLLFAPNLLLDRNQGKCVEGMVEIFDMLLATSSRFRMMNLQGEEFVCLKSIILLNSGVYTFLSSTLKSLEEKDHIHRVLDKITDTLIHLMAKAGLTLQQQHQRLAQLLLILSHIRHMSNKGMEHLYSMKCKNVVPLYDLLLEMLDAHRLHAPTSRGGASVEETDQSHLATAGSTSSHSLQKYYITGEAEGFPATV
Thyrotropin receptor (Homo sapiens), sequence (P16473 whole entry, looked up): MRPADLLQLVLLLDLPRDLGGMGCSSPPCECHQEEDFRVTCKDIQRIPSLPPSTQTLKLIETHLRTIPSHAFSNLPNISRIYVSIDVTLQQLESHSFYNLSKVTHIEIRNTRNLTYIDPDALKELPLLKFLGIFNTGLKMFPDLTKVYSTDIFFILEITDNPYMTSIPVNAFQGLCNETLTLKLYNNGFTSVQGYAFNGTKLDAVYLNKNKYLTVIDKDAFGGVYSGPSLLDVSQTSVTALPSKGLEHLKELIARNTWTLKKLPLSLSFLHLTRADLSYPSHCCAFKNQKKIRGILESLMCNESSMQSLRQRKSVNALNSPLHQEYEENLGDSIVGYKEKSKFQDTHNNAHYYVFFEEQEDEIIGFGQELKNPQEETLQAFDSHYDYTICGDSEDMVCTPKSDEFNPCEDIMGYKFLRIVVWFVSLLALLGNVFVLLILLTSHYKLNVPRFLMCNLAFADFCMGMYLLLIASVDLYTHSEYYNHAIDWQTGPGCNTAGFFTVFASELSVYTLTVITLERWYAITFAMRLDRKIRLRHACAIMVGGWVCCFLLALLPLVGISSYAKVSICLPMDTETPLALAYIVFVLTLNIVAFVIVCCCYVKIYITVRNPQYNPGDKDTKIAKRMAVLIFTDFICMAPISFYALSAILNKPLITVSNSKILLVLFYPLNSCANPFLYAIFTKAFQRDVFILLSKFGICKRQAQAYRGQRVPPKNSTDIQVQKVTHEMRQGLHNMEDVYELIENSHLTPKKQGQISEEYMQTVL
Estrogen receptor beta (Homo sapiens), sequence (Q92731 whole entry, looked up): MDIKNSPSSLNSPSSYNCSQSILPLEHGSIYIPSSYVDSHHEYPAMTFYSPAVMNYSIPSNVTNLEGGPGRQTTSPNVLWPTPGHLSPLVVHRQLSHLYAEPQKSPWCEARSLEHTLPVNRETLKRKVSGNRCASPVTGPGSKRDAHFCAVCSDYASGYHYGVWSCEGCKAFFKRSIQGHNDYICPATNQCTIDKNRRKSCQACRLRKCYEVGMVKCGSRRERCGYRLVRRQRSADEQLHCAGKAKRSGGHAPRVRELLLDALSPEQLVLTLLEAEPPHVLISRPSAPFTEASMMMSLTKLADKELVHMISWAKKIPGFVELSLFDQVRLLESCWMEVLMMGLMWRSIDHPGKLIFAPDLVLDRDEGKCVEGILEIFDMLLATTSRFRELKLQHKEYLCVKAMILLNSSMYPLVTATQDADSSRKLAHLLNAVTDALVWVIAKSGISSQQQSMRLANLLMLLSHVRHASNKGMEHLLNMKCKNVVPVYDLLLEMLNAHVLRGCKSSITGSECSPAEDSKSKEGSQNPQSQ

For the compound `CCc1ccc(C(=O)NN(C(=O)c2cc(C)cc(C)c2)C(C)(C)C)cc1`, the Potency entry in experiment [1], in experiment [2], in experiment [3], in experiment [4], in [5] and in experiment [7] was “inactive” in each case. Further, the outcome in experiment [6] was inactive. For the same compound, the Potency in experiment [8] is 5.45 µM (active).

On to `O=C(CBr)Nc1ccc(Cl)cc1C(=O)c1ccccc1F`, for which the Potency result in [9], in [2], in [3], in experiment [10], in [4] and in [5] was “inactive” throughout. The Potency entry in experiment [7] and in [8] was “inactive” each time. In addition, the compound was called inactive in [6].

Take `CN1C[C@H](CNC(=O)OCc2ccccc2)C[C@@H]2c3cccc4c3c(cn4C)C[C@H]21`: the Potency result in experiment [1], in experiment [2], in [5] and in experiment [8] was “inactive” in each case. In addition, in [6], the compound was classed as inactive.

Turning to `O=S(=O)(O)C(F)(F)C(F)(F)C(F)(F)C(F)(F)F`, the Potency entry in experiment [1], in [2], in experiment [3], in [4], in experiment [7] and in [8] was “inactive” each time. In addition, in [5], the Potency was 0.578 µM (active). The call in experiment [6] was inactive.

Consider `CCCCC(CC)COP(=O)(Oc1ccccc1)Oc1ccccc1` (stereo unspecified), for which the Potency entry in experiment [1], in [2], in experiment [10], in experiment [4], in experiment [5] and in experiment [8] was “inactive” each time. Further, the compound was called inactive in [6].

For `CC(C)N(C(=O)COc1nnc(C(F)(F)F)s1)c1ccc(F)cc1`, the Potency result in experiment [1], in [2], in [4], in experiment [5], in experiment [7] and in [8] was “inactive” each time. The outcome in experiment [6] was inactive.

For `Cc1ccccc1C(=O)Nc1cccc(OC(C)C)c1`, the Potency result in experiment [9], in experiment [2], in [10], in [5], in experiment [7] and in experiment [8] was “inactive” each time. The Potency in experiment [3] is 19.3 µM (active). The compound was called inactive in experiment [6].

Regarding `CCOc1nc(F)cc2nc(S(=O)(=O)Nc3c(Cl)cccc3Cl)nn12`, the Potency result in experiment [9], in [2], in [3], in experiment [4], in [5] and in experiment [7] was “inactive” in each case. Besides, the Potency result in experiment [8] is “inactive”. Besides, the call in experiment [6] was inactive.

As to `CC[C@H]1C[C@H]2[C@@H]3CCC4=CC(=O)CC[C@@H]4[C@H]3CC[C@]2(C)[C@H]1O`, the Potency entry in [1], in experiment [2], in [3], in experiment [4], in [5] and in [7] was “inactive” in each case. Also, in [8], the Potency entry is “inactive”. The compound was called inactive in [6].

Take `C=CCN1CC[C@]23c4c5ccc(O)c4O[C@H]2C(=O)CC[C@@]3(O)[C@H]1C5`: the Potency entry in [1], in experiment [2], in experiment [3], in experiment [4], in [7] and in experiment [8] was “inactive” in each case. Also, the call in [6] was inactive.

Take `Cc1cc(=O)[nH]o1`: the Potency entry in experiment [9], in experiment [2], in [3], in [10], in [4] and in experiment [5] was “inactive” in each case. Also, the Potency entry in experiment [7] and in [8] was “inactive” in each case. The compound was called inactive in experiment [6].

`C[N+](C)(C)CCCl`: the Potency entry in experiment [9], in [2], in [3], in [10], in experiment [4] and in experiment [5] was “inactive” in each case. Besides, the Potency entry in experiment [7] and in experiment [8] was “inactive” throughout. Also, the compound was called inactive in experiment [6].

Turning to `COCC(C)N(C(=O)CCl)c1c(C)csc1C` (stereo unspecified), the Potency result in [1], in experiment [2], in experiment [3], in [4], in experiment [5] and in experiment [8] was “inactive” throughout.

As for `Clc1ccc(C2(Cn3cncn3)CC(Br)CO2)c(Cl)c1` (stereo unspecified), the Potency entry in experiment [1], in experiment [2], in experiment [3], in [4], in experiment [5] and in experiment [7] was “inactive” in each case. Besides, the outcome in experiment [6] was inactive.

With `CS/C(C)=N/OC(=O)N(C)SN(C)C(=O)O/N=C(\C)SC`, the Potency result in experiment [1], in experiment [10], in experiment [4], in [5] and in [8] was “inactive” each time. Further, the compound was classed as inactive in [6].

`C(=NC1CCCCC1)=NC1CCCCC1`: the Potency result in [1], in [3], in [4], in [5] and in experiment [8] was “inactive” each time. In addition, the Potency in experiment [2] is 2.45 µM (active) and 4.86 µM (active). In addition, the compound was called inactive in experiment [6].

On to `CCOC(=O)[C@]1(c2ccccc2)Oc2ccccc2[C@@H]1N`, for which the Potency result in experiment [1], in experiment [4] and in [7] was “inactive” throughout. Further, in experiment [6], the compound was called inactive.

As for `CCCC(Cn1cncn1)c1ccc(Cl)cc1Cl` (stereo unspecified), the Potency entry in experiment [1], in experiment [2], in experiment [4] and in experiment [8] was “inactive” throughout. In experiment [6], the compound was called inactive.

For the compound `O=C(NC(=O)c1c(F)cccc1F)Nc1cc(Cl)c(Oc2ncc(C(F)(F)F)cc2Cl)c(Cl)c1`, the Potency result in experiment [1], in experiment [10], in [4], in experiment [5] and in experiment [8] was “inactive” each time. Besides, in [6], the call was inactive.

In the case of `Cc1ccccc1CCl`, the Potency entry in [9], in experiment [2], in experiment [3], in [4] and in experiment [8] was “inactive” each time.

Consider `CCC(C)(NC(=O)c1cc(Cl)c(C)c(Cl)c1)C(=O)CCl` (stereo unspecified), for which the Potency is 19.4 µM (active) in experiment [9], 61.5 µM (active) in experiment [2] and 61.5 µM (active) in [3]. The Potency result in experiment [5] and in experiment [8] was “inactive” each time. For the same compound, in experiment [6], the compound was classed as inactive.

Take `CC(=O)NC1CCSC1=O` (stereo unspecified): the Potency result in experiment [2], in [3], in experiment [10], in experiment [4], in experiment [5] and in experiment [7] was “inactive” in each case. Besides, the Potency entry in experiment [8] was “inactive”. Further, in [6], the result was inactive.

Consider `C#CCOC(C(=O)OCCN(C)C)(c1ccccc1)c1ccccc1`, for which the Potency entry in [9], in [2], in experiment [3], in [4], in experiment [7] and in experiment [8] was “inactive” in each case. Also, in experiment [6], the result was inactive.

Take `O=C1C(=O)c2cccc3cccc1c23`: the Potency result in [9], in experiment [2], in experiment [4], in [5], in experiment [7] and in experiment [8] was “inactive” throughout. Moreover, in experiment [3], the Potency is 43.2 µM (active). In experiment [6], the result was inactive.

Take `O=C(CBr)OCc1ccccc1`: the Potency result in experiment [9], in [2], in [3], in experiment [4], in [5] and in experiment [8] was “inactive” in each case.

As to `Oc1ccc(Cl)c(Cl)c1Cl`, the Potency result in experiment [9], in experiment [2], in [4] and in experiment [8] was “inactive” in each case. Besides, the compound was classed as inactive in experiment [6].

For `Clc1cccc2ccccc12`, the Potency entry in experiment [9], in [2], in experiment [3], in [4], in experiment [7] and in experiment [8] was “inactive” throughout. Further, the compound was called inactive in experiment [6].

Take `NC(=O)C(Cl)(Cl)Cl`: the Potency result in experiment [9], in experiment [2], in experiment [3], in experiment [4], in [5] and in [8] was “inactive” in each case. Besides, in [6], the call was inactive.

Regarding `N#CCC#N`, the Potency entry in [9], in experiment [2], in [10], in [4], in [5] and in [8] was “inactive” in each case. Moreover, the call in [6] was inactive.

For the compound `O=C1c2ccccc2C(=O)C1C(=O)C(c1ccccc1)c1ccccc1`, in experiment [9], the Potency was 23.7 µM (active). For the same compound, the Potency result in [2], in experiment [3], in [4] and in [8] was “inactive” in each case. Moreover, the compound was classed as inactive in experiment [6].

As to `CC1C(=O)C[C@]2(C(C)C)C[C@H]12` (stereo partly specified), the Potency result in [9], in [2], in experiment [3], in experiment [4], in experiment [7] and in [8] was “inactive” each time. Besides, the result in experiment [6] was inactive.

For the compound `Cc1ccc(N)cc1C`, the Potency entry in experiment [9], in experiment [2], in [3], in [4], in experiment [5] and in experiment [7] was “inactive” in each case. For the same compound, in [8], the Potency entry is “inactive”. In experiment [6], the result was inactive.

As for `O=Cc1ccc(Cl)cc1Cl`, the Potency entry in experiment [9], in experiment [2], in experiment [3], in experiment [4] and in experiment [8] was “inactive” in each case.
